Assay results taken from PubChem BioAssay (NCI).
About 79,000 compounds went through this panel and 15% of them were active in at least one assay; those are over-represented in the sample as a whole. Activity calls are given as the source filed them. Rule as the data show it: active = growth inhibition above about 70%; inactive = the rest.

Assay: NCI Yeast Anticancer Drug Screen. Data for the rad50 strain (AID 155);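 also: 0% = growth of vehicle-only cultures of the same strain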
Conditions: S. cerevisiae rad50 strain growth inhibition; at 50.0 µM; stronger effect = higher value
How it was run: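 Readout: growth inhibition relative to vehicle-treated cultures. Compound exposure was carried out in a genetically defined yeast strain deficient in DNA damage repair.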
With `Oc1ccc2oc3ccccc3c2c1` the growth inhibition was 94.5% (active).
With `O=C(O)Cc1cc(I)c(Oc2ccc(O)c(I)c2)c(I)c1` the growth inhibition was 89.8% (active).
In the case of `O=C(O)/C(=C\c1ccc(Cl)cc1)c1ccc(C(F)(F)F)cc1[N+](=O)[O-]`, the growth inhibition is reported as 94.1% (active).
With `Fc1ccc(NC(=S)SCc2ccccc2)cc1` the growth inhibition was 68.3% (inactive).
With `CN(C)c1ccccc1CC(c1c[nH]c2ccccc12)c1c[nH]c2ccccc12` the growth inhibition was 84.8% (active).
With `O=C(c1ccccc1)N1CCN(c2cccc(Cl)c2)CC1` the growth inhibition was 29.2% (inactive).
In the case of `[C-]#[N+]C(C)(c1ccccc1)c1ccccc1`, the growth inhibition is reported as 95.5% (active).
In the case of `Nc1ccccc1[S][Sn]([c]1ccccc1)([c]1ccccc1)[c]1ccccc1`, the growth inhibition is reported as 98.5% (active).
In the case of `O=C1C(Cl)=C(Cl)C(=O)c2cc(Cl)c(Cl)cc21`, the growth inhibition is reported as 83.9% (active).
In the case of `CCCCCCCNC1CCCc2cc(OC)ccc21` (stereo not given), the growth inhibition is reported as 85.5% (active).
In the case of `NCCc1ccc2oc3cc(=O)c4ccccc4c-3nc2c1`, the growth inhibition is reported as 45.4% (inactive).
In the case of `C/C=C/c1cc2c(cc1O)CC[C@@H]1[C@@H]2CC[C@]2(C)[C@@H](O)CC[C@@H]12`, the growth inhibition is reported as 89% (active).
For `c1ccc(SSc2ccccn2)nc1`, the growth inhibition was 96.5% (active).
With `COC1=C2C[C@@H](C)C[C@@H](OC)[C@@H](O)[C@H](C)/C=C(\C)[C@@H](OC(N)=O)[C@H](OC)/C=C\C=C(/C)C(=O)NC(=CC1=O)C2=O` the growth inhibition was 85.8% (active).
For `NCc1ccccc1-c1c2nc(c(-c3ccccc3CN)c3ccc([nH]3)c(-c3ccccc3CN)c3nc(c(-c4ccccc4CN)c4ccc1[nH]4)C=C3)C=C2`, the growth inhibition was 79% (active).
